Screening data deposited in PubChem BioAssay by NMMLSC.
AGP1-GFP MLPCN = modulators of TOR pathway AGP1-GFP in S. cerevisiae; S. cerevisiae AGP1-GFP multiplex flow cytometry, 3 h; GFP as percent of DMSO wells; GFP response vs DMSO, % at 10 µM; 0.02% of 320,000 active;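 active = GFP response relative to DMSO above a set limit, near screen average plus 3 SD, cut at about 150% in these data; inconclusive = fewer than 70 cells counted for the yeast strain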;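 also: median GFP channel fluorescence of the gated AGP1 strain per well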
CIT2 TOR yeast = yeast TOR pathway CIT2-GFP modulation | S. cerevisiae CIT2-GFP strain, flow cytometry, 3 h; 100 means same as DMSO wells | GFP response vs DMSO, % at 10 µM | 0.065% of 320,000 active | AID 2029;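 active = GFP response relative to DMSO above a set limit, near the screen mean plus 3 SD, cut at about 150% in these data; inconclusive = Fewer than 70 cells measured for a yeast strain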;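 also: ratio of well median GFP fluorescence to mean of DMSO wells on the plate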
LAP4 TOR yeast = modulators of TOR pathway LAP4-GFP in S. cerevisiae; S. cerevisiae LAP4-GFP multiplex, flow cytometry GFP, 3 h; median GFP as percent of DMSO wells; GFP response vs DMSO, % at 10 µM; 0.34% of 320,000 active;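 active = GFP response vs DMSO above a set limit, about the screen mean plus 3 SD, cut at about 150% in these data; inconclusive = under 70 cell events counted for the yeast strain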
RPL19A-GFP yeast = modulators of TOR pathway RPL19A-GFP in S. cerevisiae; S. cerevisiae RPL19A-GFP strain, flow cytometry, 3 h; active compounds read low; percent response vs DMSO, % at 10 µM; 0.3% of 330,000 active; AID 2025;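 active = percent response vs DMSO below 50%; inconclusive = fewer than 70 events counted for the yeast strain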;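 also: median channel GFP fluorescence of the barcoded RPL19A-GFP strain; ratio of sample median GFP to plate DMSO average so 100% = DMSO; lower means less RPL19A-GFP as with rapamycin TOR inhibition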
MEP2-GFP yeast = yeast TOR pathway MEP2-GFP modulation; S. cerevisiae MEP2-GFP strain, flow cytometry GFP, 3 h; 100% = DMSO control level; GFP response vs DMSO, % at 10 µM; 0.51% of 330,000 active;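 active = GFP response versus DMSO above a set limit, roughly screen mean plus 3 SD, cut at about 180% in these data; inconclusive = fewer than 70 cells counted for a yeast strain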;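 also: median GFP fluorescence of the barcode-gated MEP2-GFP cells per well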
Myeloid diff 2 = promotes myeloid progenitor differentiation; ER-HoxA9 myeloid progenitors, lysozyme-GFP differentiation, flow cytometry; calls only at 10 µM; 1% of 360,000 active; AID 624256;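 active = normalized GFP-positive differentiation at or above the plate's own cutoff, the solvent-only control mean plus 3 SD; inconclusive = no clear call, values can overlap the other calls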;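 also: cells exposed to compound for four days before flow analysis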
Starred values were filed as active, the others as inactive; [ ] = remark or other dose. Shown are actives, neighbours in structure and some others; about 1.8% of the full set was active somewhere.

Clc1ccccc1Nc1nc(-c2cccnc2)cs1 was read as AGP1-GFP MLPCN inconclusive, CIT2 TOR yeast inconclusive, LAP4 TOR yeast 82, RPL19A-GFP yeast 43*[may fluoresce violet], MEP2-GFP yeast 210*[may fluoresce violet] and Myeloid diff 2 inactive.
Cc1cccc(OCc2nnc(SCC(=O)N3c4ccccc4CCc4ccccc43)o2)c1 was read as AGP1-GFP MLPCN 26, CIT2 TOR yeast inconclusive, LAP4 TOR yeast 115, RPL19A-GFP yeast 51, MEP2-GFP yeast 946*[may fluoresce violet] and Myeloid diff 2 inactive.
`Cc1cccn2c(=O)c3cc(C#N)c(=NC(=O)c4ccccc4)n(Cc4ccco4)c3nc12` gave AGP1-GFP MLPCN 22, CIT2 TOR yeast inconclusive, LAP4 TOR yeast 96, RPL19A-GFP yeast 44*[may fluoresce violet], MEP2-GFP yeast 257*[may fluoresce violet] and Myeloid diff 2 inactive.
For COc1cccc2c1C(=O)c1c(O)c3c(c(O)c1C2=O)C[C@@](O)(C(=O)CO)C[C@@H]3O[C@H]1C[C@H](N)[C@@H](O)[C@H](C)O1 the results were AGP1-GFP MLPCN 95, CIT2 TOR yeast 95, LAP4 TOR yeast 95, RPL19A-GFP yeast 106, MEP2-GFP yeast 105 and Myeloid diff 2 inconclusive.
For CCOC(=O)c1c(C)[nH]c(C(=O)/C(C#N)=C/c2ccc(OCC)cc2)c1C the results were AGP1-GFP MLPCN 95, CIT2 TOR yeast 103, LAP4 TOR yeast 95, RPL19A-GFP yeast 104, MEP2-GFP yeast 104 and Myeloid diff 2 active.
`COc1ccc(NC(=O)CCN2CCN(S(=O)(=O)c3cc(Cl)ccc3OC)CC2)cc1` gave AGP1-GFP MLPCN 38, CIT2 TOR yeast 111, LAP4 TOR yeast 101, MEP2-GFP yeast 178* and Myeloid diff 2 inactive.
O=C(/C(=C/O)N=Nc1ccc(Cl)cc1)c1ccncc1 was read as AGP1-GFP MLPCN 78, CIT2 TOR yeast 68, LAP4 TOR yeast 203*, RPL19A-GFP yeast 64, MEP2-GFP yeast 122 and Myeloid diff 2 inactive.
O=C(NNS(=O)(=O)c1ccccc1)C(O)(c1ccccc1)c1ccccc1 was read as AGP1-GFP MLPCN 94, CIT2 TOR yeast 100, LAP4 TOR yeast 94, RPL19A-GFP yeast 92, MEP2-GFP yeast 103 and Myeloid diff 2 inactive.
Screening CC(=O)/C(N=Nc1cc(C)ccc1O)=C(\C)O returned AGP1-GFP MLPCN 104, CIT2 TOR yeast 107, LAP4 TOR yeast 107, RPL19A-GFP yeast 98, MEP2-GFP yeast 97 and Myeloid diff 2 active.
Screening CC[C@@]12C(=O)N(c3ccc(OC)cc3)C(=O)N1[C@H](c1cccc(C)c1)[C@@H]1C(=O)N(Cc3ccccc3)C(=O)[C@@H]12 returned AGP1-GFP MLPCN 89, CIT2 TOR yeast 85, LAP4 TOR yeast 114, RPL19A-GFP yeast 98, MEP2-GFP yeast 92 and Myeloid diff 2 inactive.
C=CCN1C(=O)/C(=C/C=C2/N(CC)c3ccc(S(=O)(=O)N(C)C)cc3N2CC)SC1=S was read as AGP1-GFP MLPCN 100, CIT2 TOR yeast 94, LAP4 TOR yeast 96, RPL19A-GFP yeast 102, MEP2-GFP yeast 101 and Myeloid diff 2 active.
`COc1cc(CNC(=O)c2cc(-c3ccc(F)cc3OC)n[nH]2)cc(OC)c1` gave Myeloid diff 2 inactive.
`CCCCCC(=O)N1C[C@H](O)[C@@H](n2cc(COC(=O)c3ccccc3)nn2)C[C@@H]1c1ccc(Cl)cc1` gave Myeloid diff 2 inactive.
For Cc1nn(CC(=O)N2CCOCC2)c(=O)c2c1sc1ccccc12 the results were AGP1-GFP MLPCN inconclusive, CIT2 TOR yeast inconclusive, LAP4 TOR yeast 83, RPL19A-GFP yeast 17*[may fluoresce violet], MEP2-GFP yeast 171 and Myeloid diff 2 inactive.
`COc1ccccc1CNc1nc(-c2ccccc2CO)c2sccc2n1` gave Myeloid diff 2 inactive.
For CCC(c1nnnn1Cc1ccccc1)N(Cc1ccco1)Cc1cc2cc(OC)ccc2[nH]c1=O (stereo unspecified) the results were CIT2 TOR yeast inconclusive, LAP4 TOR yeast 89, RPL19A-GFP yeast 68, MEP2-GFP yeast 180*[may fluoresce violet] and Myeloid diff 2 inactive.
`CC(=O)c1ccc(N=Nc2c(C)[nH]n(-c3ccccc3)c2=O)cc1` gave AGP1-GFP MLPCN 78, CIT2 TOR yeast inconclusive, LAP4 TOR yeast 82, RPL19A-GFP yeast 97, MEP2-GFP yeast 95 and Myeloid diff 2 inactive.
`COCCCNCCCOc1ccc(C)cc1Br` gave AGP1-GFP MLPCN 84, CIT2 TOR yeast 89, LAP4 TOR yeast 73, RPL19A-GFP yeast 98, MEP2-GFP yeast 61 and Myeloid diff 2 active.
Screening O=C(Oc1c(CN2CCOCC2)cc(Cl)c2cccnc12)c1ccc(F)cc1 returned AGP1-GFP MLPCN 102, CIT2 TOR yeast 100, LAP4 TOR yeast 99, RPL19A-GFP yeast 104, MEP2-GFP yeast 105 and Myeloid diff 2 active.
For O=C(NC1CCCCC1)c1ccc(N2CCCC2=O)cc1 the results were AGP1-GFP MLPCN inconclusive, LAP4 TOR yeast 91, RPL19A-GFP yeast 30*[may fluoresce violet], MEP2-GFP yeast 322*[may fluoresce violet] and Myeloid diff 2 inactive.
Cc1cc(NC(=O)Cc2ccccc2)ccc1NC(=O)c1cccs1 was read as AGP1-GFP MLPCN 99, CIT2 TOR yeast 104, LAP4 TOR yeast 100, RPL19A-GFP yeast 100, MEP2-GFP yeast 96 and Myeloid diff 2 inactive.
For COc1ccccc1/C=N\Nc1ccccc1[N+](=O)[O-] the results were RPL19A-GFP yeast 39*[may fluoresce violet], MEP2-GFP yeast 299*[may fluoresce violet] and Myeloid diff 2 inactive.
`Clc1nssc1=Nc1ccccc1` gave Myeloid diff 2 inactive.
For Cc1ccc(Cl)cc1NC(=O)COC(=O)CC1CCCCC1 the results were AGP1-GFP MLPCN 94, CIT2 TOR yeast 89, LAP4 TOR yeast 116, RPL19A-GFP yeast 98, MEP2-GFP yeast 101 and Myeloid diff 2 inactive.
`Cc1ccc(NC(=O)CCc2nnc3ccc(NCc4ccco4)nn23)cc1F` gave AGP1-GFP MLPCN 90, CIT2 TOR yeast 99, LAP4 TOR yeast 90, RPL19A-GFP yeast 97, MEP2-GFP yeast 103 and Myeloid diff 2 active.
`Oc1ccc2ccccc2c1C=NC1CCCCC1` gave AGP1-GFP MLPCN 108, CIT2 TOR yeast 98, LAP4 TOR yeast 101, RPL19A-GFP yeast 103, MEP2-GFP yeast 99 and Myeloid diff 2 inactive.
For CN1/C(=C\C=Nc2ccc3ccccc3c2)C(C)(C)c2ccccc21 the results were AGP1-GFP MLPCN 103, CIT2 TOR yeast 90, LAP4 TOR yeast 102, RPL19A-GFP yeast 97, MEP2-GFP yeast 103 and Myeloid diff 2 inactive.
